Test results published in PubChem BioAssay AID1211 (NMMLSC, 2008).
Active and inactive are the calls of the source. No rule for the calls is given here.

Target: Estrogen receptor (Homo sapiens) (UniProt P03372)
Experiment: displacement of fluorescent estrogen from ERalpha – cell-based, Cos7 ERalpha-GFP, flow cytometry, primary screen (AID 1211);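 also: 0% = DMSO vehicle wells and 100% = no E2-Alexa633 signal left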
Conditions: fluorescent ligand competition, stronger effect = higher value

Chain of Estrogen receptor (Homo sapiens) (P03372 whole entry, looked up): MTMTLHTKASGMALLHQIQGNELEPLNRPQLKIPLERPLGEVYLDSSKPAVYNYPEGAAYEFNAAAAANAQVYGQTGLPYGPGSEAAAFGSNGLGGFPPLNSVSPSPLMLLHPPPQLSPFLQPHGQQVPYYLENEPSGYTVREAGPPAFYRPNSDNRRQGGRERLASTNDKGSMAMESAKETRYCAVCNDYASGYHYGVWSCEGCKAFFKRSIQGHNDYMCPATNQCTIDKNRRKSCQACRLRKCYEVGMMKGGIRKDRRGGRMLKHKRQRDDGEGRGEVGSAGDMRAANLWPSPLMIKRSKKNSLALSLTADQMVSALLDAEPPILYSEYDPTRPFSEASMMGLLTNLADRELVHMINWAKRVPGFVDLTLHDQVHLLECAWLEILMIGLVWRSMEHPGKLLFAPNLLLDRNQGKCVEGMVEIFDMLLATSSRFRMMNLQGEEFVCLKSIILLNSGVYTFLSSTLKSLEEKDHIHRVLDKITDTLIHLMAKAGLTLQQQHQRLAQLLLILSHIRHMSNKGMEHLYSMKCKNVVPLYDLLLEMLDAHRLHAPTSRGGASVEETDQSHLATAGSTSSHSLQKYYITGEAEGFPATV

SMILES	inhibition of ligand binding (at 10 µM)	inhibition of ligand binding (binding inhibition, at 0.1 µM) [%]
COc1cc(CCC(=O)OCC(=O)Nc2ncc(Cl)cc2Cl)cc(OC)c1OC	3% (inactive)	27
CCN1CCN(Cc2c(O)c(Cl)cc3c(C)cc(=O)oc23)CC1	31% (inactive)	28
CC1=C(SCCC#N)S/C(=C2\SC(C)=C(SCCC#N)S2)S1	59% (inactive)	11
CC1(C)N=C(N)N=C(N)N1c1ccc(C(=O)O)cc1	35% (inactive)	21
O=C(COC(=O)CC1CCCC1)Nc1cc2c(cc1Cl)C(=O)c1ccccc1C2=O	37% (inactive)	24
COc1ccc(C2Nc3ccccc3C(=O)N2Cc2ccccc2)cc1Cn1nnc2ccccc21 (centres undefined)	54% (inactive)	19
COc1ccc2c(c1)c(=O)oc1cc(OCC(=O)NC3CCCCC3)ccc12	60% (inactive)	60
Cc1c(C(=O)OCc2ccccc2)[nH]c2c1C(=O)CC(c1ccco1)C2 (centres undefined)	37% (inactive)	24
Cc1ccc(-c2nn(-c3ccccc3)cc2CSC(=N)N)cc1	26% (inactive)	39
C[C@]12CC[C@@H]3c4ccc(O[C@@H]5O[C@H](C(=O)O)[C@@H](O)[C@H](O)[C@H]5O)cc4CC[C@H]3[C@@H]1C[C@@H](O)[C@@H]2O	72% (active)	40
CCOc1cc(N2CCOCC2)c(OCC)cc1NC(=O)c1cc(-c2ccco2)nc2ccccc12	24% (inactive)	4
O=C1CC(=O)N2N=C(c3ccc([N+](=O)[O-])cc3)SC2=N1	38% (inactive)	8
CCc1ccc(Nc2nc(N)nc(CSc3nnnn3-c3ccccc3)n2)cc1	49% (inactive)	16
O=Cc1ccc2oc3nc4n(c(=O)c3c(=O)c2c1)CCCS4	40% (inactive)	15
Cc1nnc(NC(=O)CSc2nc3c(c(=O)n2CCc2ccccc2)SC(C)C3)s1 (centres undefined)	23% (inactive)	61
Nc1ccc(-c2cc(-c3ccc(N)cc3)nc(-c3ccccc3)n2)cc1	51% (inactive)	12
CCOC(=O)C1=C(O)/C(=C\c2ccc(CNC(=O)C(=O)Nc3ccccc3)o2)N=C1C	24% (inactive)	19
Clc1ccc(Sc2cc(N3CCOCC3)nc(-c3ccccc3)n2)cc1	41% (inactive)	25
C/C=C(/C(=C/C)c1ccc(O)cc1)c1ccc(O)cc1	76% (active)	87
Clc1ccc2nc(-c3ccccn3)c(Nc3ccc4c(c3)OCO4)n2c1	42% (inactive)	9
O=C(CSc1nc(C2CCCCC2)n(-c2ccccc2)n1)NCC(F)(F)F	41% (inactive)	46

SMILES	inhibition of ligand binding (at 10 µM)	inhibition of ligand binding (binding inhibition, at 0.1 µM) [%]
CC1(C)Cc2c(sc3c4nnnn4c4nnnn4c23)CO1	12% (inactive)	21
O=C(Cn1ncc2c(=O)oc3ccccc3c21)Nc1nc2ccccc2s1	7% (inactive)	22
O=C(NCCN1CCOCC1)c1cnn2c(-c3ccccc3)cc(-c3ccccc3)nc12	0% (inactive)	8
COc1cccc(NC(=O)CSc2nc3ccccc3c3nc4ccccc4n23)c1	51% (inactive)	56
Cc1ccc(C(=O)N/N=C/c2ccc([N+](=O)[O-])s2)cc1	40% (active)	73
CSc1ccc(S(=O)(=O)Nc2cccc(F)c2)cc1	45% (inactive)	54
O=C(Cc1coc2cc3c(cc12)CCC3)OCc1cc(=O)n2c(n1)sc1ccccc12	31% (inactive)	9
CC1CCc2c(sc(NC(=O)c3ccc(Cn4cc([N+](=O)[O-])cn4)o3)c2C#N)C1 (centres undefined)	44% (inactive)	39
CC1(C)OC(C)(C)/C(=C/Nc2ccc(O)cc2)C1=O	10% (inactive)	12
CCOc1cccc2cc(-c3nnc(NCc4ccco4)s3)c(=O)oc12	47% (inactive)	61
COc1ccc(-c2nn(-c3ccccc3)cc2/C=C2/SC(=S)N(Cc3ccco3)C2=O)c(C)c1	21% (active)	67
C=CCn1c(SCC(=O)NC(=O)NCc2ccco2)nc2sc(CC)cc2c1=O	10% (inactive)	3
COc1cc(-c2nc3ccc4ccccc4c3c3c2CCC3)cc(OC)c1O	0% (inactive)	30
Cc1cc(C(=O)O)ccc1-n1c(C)ccc1C	43% (inactive)	58
O=C(Cc1ccccc1)Nc1ccc2oc(-c3cccnc3)nc2c1	32% (inactive)	44
O=C(O)C1CSC(c2coc3ccccc3c2=O)N1 (centres undefined)	6% (inactive)	47
Cc1ccc(C2=Nc3ccccc3N=C(c3ccco3)C2)c(O)c1	2% (inactive)	26
COc1ccccc1N1CCN(C(=O)c2cc3c(s2)CCC3)CC1	41% (inactive)	55
COc1ccc(C2CC(c3c(-c4ccccc4)c4cc(Cl)ccc4[nH]c3=O)=NN2S(C)(=O)=O)cc1OC (centres undefined)	29% (inactive)	37
CCOC(=O)c1c(NC(=O)CSc2nnc(-c3ccccc3)o2)sc(C(C)=O)c1C	21% (inactive)	33
Cc1ccc(-n2nnnc2SCC(=O)Nc2cccc(NC(=O)c3ccco3)c2)cc1C	46% (inactive)	7
